USP8 inh: blocks human USP8 ubiquitin-rhodamine cleavage. 47,000 tested, 4.2% active. inhibition, % at 20 µM. purified USP8, Ub-rhodamine cleavage fluorescence, 30 min. AID 1645853
USP17 inh: inhibitors of human USP17 deubiquitinase. inhibition, % at 50 µM. A8MUK1. AID 1645855. purified USP17, Ub-rhodamine cleavage fluorescence, 3 h. 47,000 tested, 6.5% active
USP30 inh: inhibitors of human USP30 deubiquitinase; AID 1645860; purified USP30, Ub-rhodamine cleavage fluorescence; Q70CQ3; inhibition, % at 25 µM; 47,000 tested, 5.3% active
* = called active by the depositor. Compounds with a hit are over-represented: about 12% of the library has one in this group of screens. No stated cut-off is given here; in the data, active means inhibition above about 30%; inactive means the rest.

Results for CCOC(=O)N1CCN(C(=O)CNC(=O)c2cc3c(OC)cccc3[nH]2)CC1 ?
USP8 inh: 12; USP17 inh: 13; USP30 inh: 15

How did CN(Cc1ccccc1)S(=O)(=O)c1ccc2[nH]cc(C(=O)NCc3cccs3)c(=O)c2c1 do in these assays?
USP8 inh: 11; USP17 inh: 60*; USP30 inh: -33

How did COc1ccc(N(CC(=O)NC2CCCCCC2)S(=O)(=O)c2ccc(Cl)cc2)cc1 do in these assays?
USP8 inh: 22; USP17 inh: 16; USP30 inh: 27

How did Cc1ccc(NC(=O)CSc2nc3ncc(Br)cc3[nH]2)cc1C do in these assays?
USP8 inh: 6; USP17 inh: 60*

How did Cc1oncc1C(=O)N1CC[C@H]2CO[C@H](CN3CCOCC3)[C@H]2C1 do in these assays?
USP8 inh: -141; USP17 inh: 6; USP30 inh: 30*

How did O=C(NC1CCCC1)N1CCC2(CC1)COCCN(Cc1ccncc1)C2 do in these assays?
USP8 inh: -30; USP17 inh: -33; USP30 inh: -149

What do the screens show for `CCOc1ccc(NC(=O)CN(C)S(=O)(=O)c2ccc3c(c2)n(C)c(=O)c(=O)n3C)cc1`?
USP8 inh: 20; USP17 inh: 14; USP30 inh: 24

What do the screens show for `COc1ccc(C)cc1NC(=O)C1CC(=O)NC(Nc2ccc(F)cc2)=N1` (stereo unspecified)?
USP8 inh: -12; USP17 inh: -3; USP30 inh: 0

How did Cc1cccc(-c2nc(NC(=O)COc3ccc(F)cc3)no2)c1 do in these assays?
USP8 inh: 83*; USP17 inh: 71*; USP30 inh: 68*

Results for O=C(CCCC1=NS(=O)(=O)c2ccccc2N1)Nc1ccc(F)c(F)c1 ?
USP8 inh: 10; USP17 inh: 4; USP30 inh: -12

What do the screens show for `CCOC(=O)c1oc2ccccc2c1NC(=O)COC(=O)c1cc(=O)[nH]c2ccccc12`?
USP8 inh: -8; USP17 inh: -10; USP30 inh: 0

What do the screens show for `O=C(CCc1nnc2ccc(N3CCCC3)nn12)NCc1ccc2c(c1)OCO2`?
USP8 inh: 17; USP17 inh: 5; USP30 inh: 25

What do the screens show for `COc1cnc(CSc2ncccn2)cc1OCC(=O)Nc1ccccc1F`?
USP8 inh: -48; USP17 inh: -6; USP30 inh: -296

How did CC(Sc1nnc(-c2ccccc2F)n1CCc1ccccc1)C(=O)N(C)c1ccccc1 (stereo unspecified) do in these assays?
USP8 inh: -7; USP17 inh: 5; USP30 inh: 16

What do the screens show for `Cc1c(-c2noc(-c3ccco3)n2)nnn1Cc1cccc(F)c1`?
USP8 inh: 1; USP17 inh: -2; USP30 inh: -16

What do the screens show for `O=C(Cc1ccccc1)Nc1ccnn1C1CCN(Cc2cnn(-c3ccccc3)c2)CC1`?
USP8 inh: -8; USP17 inh: -16; USP30 inh: -34

What do the screens show for `CC1=C(C(=O)Nc2cccc(C)c2C)C2(CCN(C(C)C)CC2)OC1=O`?
USP8 inh: -33; USP17 inh: 9; USP30 inh: 1

How did O=c1[nH]c2ccccc2n1CCCOc1ccc(Cl)cc1 do in these assays?
USP8 inh: 5; USP17 inh: 7; USP30 inh: 6

What do the screens show for `CCC(=O)N1Cc2ccccc2CC2(CCCN2CC2CCNCC2)C1` (stereo unspecified)?
USP8 inh: -170; USP17 inh: -12; USP30 inh: 4

How did CCc1ccccc1NC(=O)COc1ccccc1-c1nnc(-c2ccccc2)o1 do in these assays?
USP8 inh: 29; USP17 inh: 53*; USP30 inh: 38*

How did CCN1CCN(CCCNC(=O)C2CCCN(c3nc4ncccc4n4cccc34)C2)CC1 (stereo unspecified) do in these assays?
USP8 inh: -64; USP17 inh: -86; USP30 inh: -321

How did N#Cc1ccc(OCC(=O)Nc2cc(S(=O)(=O)N3CCCCC3)ccc2Cl)cc1 do in these assays?
USP8 inh: 7; USP17 inh: -3; USP30 inh: 5

What do the screens show for `CC(C)OC(=O)c1cc2c(ccn2C)n1Cc1ccc2ccccc2n1`?
USP8 inh: 56*; USP17 inh: 10; USP30 inh: -137

Results for CCCCCC1OC(=O)c2c(C)cccc2Oc2ccc(O)c(CO)c2/C=C/C1O (stereo unspecified) ?
USP8 inh: 12; USP17 inh: 23; USP30 inh: 19

What do the screens show for `COc1ccc(S(=O)(=O)Nc2ccc(Nc3ccc(-n4cccn4)nn3)cc2)cc1`?
USP8 inh: -33; USP17 inh: 47*; USP30 inh: 62*

What do the screens show for `Cn1cc(CCC(=O)N2C[C@@H](c3ccccc3F)[C@@]3(CCCC(=O)N3)C2)c2ccccc21`?
USP8 inh: 0; USP17 inh: 1; USP30 inh: 1

Bioassay records as filed in PubChem BioAssay.
